Test results taken from PubChem BioAssay (NCATS).
Values joined by “and” are separate entries in the source; they are usually repeats but may differ in a detail not shown here. Equal entries are not always repeated. Records with an inconclusive call do not appear. Active and inactive are the calls of the source. Unless noted, calls come from the whole dose curve; as a rule, active = well fitted curve in the direction sought with a large enough effect; inconclusive = small, poorly fitted or top-dose-only effect, or another doubt; inactive = no such curve, though single readings can be large; an effect the other way counts as inactive or inconclusive.

Assays:
[1] = Primary qHTS for inhibitors of nuclear receptor binding SET domain protein 2 (NSD2) in an RCH-ACV wild type WT cells (2C) (AID 1645877); note: nearly all actives have a fitted effect of over 70% in size; note: potency is the fitted concentration of half-maximal effect
[2] = target: Glutathione peroxidase 1 (Homo sapiens) (UniProt P07203); assay: Primary qHTS Assay for Inhibitors of Recombinant Selenoprotein Glutathione Peroxidase 1 (GPX1) (AID 1845191); note: nearly all actives have a fitted effect of over 65% in size; note: potency is the fitted concentration of half-maximal effect
Method in brief: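 Recombinant GPX1 (10 nM final) was preincubated with compound for 30 min at room temperature, then reacted with 1 mM GSH, 0.5 mM CHP, 0.5 mM NADPH and 100 nM glutathione reductase; NADPH fluorescence (340/450 nm) was read at 0 and 15 min.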

[3] = target: Phospholipid hydroperoxide glutathione peroxidase GPX4 (Homo sapiens) (UniProt P36969); assay: Primary qHTS Assay for Inhibitors of Recombinant Selenoprotein Glutathione Peroxidase 4 (GPX4) (AID 1845192); note: nearly all actives have a fitted effect of over 65% in size; note: potency is the fitted concentration of half-maximal effect
Method in brief: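 GR-coupled readout: 100 nM GR, 1 mM GSH, 0.5 mM NADPH; NADPH fluorescence (ex 340/em 450 nm) read at t=0 and after 15 min RT. GPX4 200 nM, preincubated 30 min with compound; substrate 0.5 mM CHP.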

[4] = qHTS drug screen for cell cycle checkpoint inhibitors in PARPi-resistant BRCA-mutant ovarian cancer cell lines. (AID 1963452; calls by dose curve); details: PEO1/OlaR viability, CellTiter-Glo luminescence, 96 h, stronger effect = lower value
Method in brief: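 PEO1, PEO4 and PEO1/OlaR ovarian cancer cells, 600 per well, exposed 96 h at 37C to a dilution series. Viability read by CellTiter-Glo luminescence, normalized to DMSO and empty wells; activity summarized as Z-AUC.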

[5] = Primary qHTS for inhibitors of nuclear receptor binding SET domain protein 2 (NSD2) in an isogenic RCH-ACV NSD2 p.E1099K mutant (9B) (AID 1645876); note: % is set by controls: 0 for no effect and ±100 for the full control effect; nearly all actives have a fitted effect of over 70% in size
[6] = NCATS anti-infectives library activity on HEK293 viability as a counter-qHTS vs the C. elegans viability qHTS (AID 1745854);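 note: HEK293 cells exposed to compounds for 24 hr before the viability read; % is set by controls: 0 for no effect and ±100 for the full control effect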
Method in brief: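 Compounds were acoustically plated (several concentrations, 1:5, final up to 41.7 uM), then 1500 HEK293 cells added per well and incubated 24 hr at 37C, 5% CO2. CellTiter-Glo was added and luminescence read after 10 min.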

[7] = measured here: PEO1 parental Z-AUC

Sequence of Glutathione peroxidase 1 (Homo sapiens) (P07203 whole entry, looked up): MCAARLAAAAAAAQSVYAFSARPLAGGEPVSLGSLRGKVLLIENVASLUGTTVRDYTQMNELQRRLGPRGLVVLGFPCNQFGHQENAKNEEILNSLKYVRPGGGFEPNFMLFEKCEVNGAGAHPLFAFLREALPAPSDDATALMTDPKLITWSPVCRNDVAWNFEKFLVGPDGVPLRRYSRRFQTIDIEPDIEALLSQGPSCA
Sequence of Phospholipid hydroperoxide glutathione peroxidase GPX4 (Homo sapiens) (P36969 whole entry, looked up): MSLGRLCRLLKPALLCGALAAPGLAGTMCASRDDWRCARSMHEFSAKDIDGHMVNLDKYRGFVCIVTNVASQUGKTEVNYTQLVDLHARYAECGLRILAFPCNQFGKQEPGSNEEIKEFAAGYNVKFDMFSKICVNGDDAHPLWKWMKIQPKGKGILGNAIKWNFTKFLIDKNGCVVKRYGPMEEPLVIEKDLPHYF

SMILES	Potency [1]	Potency [2]	Potency [3]	Z-AUC [4]	Z-AUC [4, 7]	Z-AUC ([4]; measured here: PEO4 Z-AUC)	Potency [5]	outcome [6]
COC(=O)N[C@H](C(=O)N1CCC[C@H]1c1ncc(-c2ccc(-c3ccc(-c4cnc([C@@H]5CCCN5C(=O)[C@@H](NC(=O)OC)C(C)C)[nH]4)cc3)cc2)[nH]1)C(C)C	20.9 µM (active)	16.1 µM (active)	18 µM (active) and 20 µM (active)	-0.519 (inactive)	-0.789	-0.801		
COc1ncc(Nc2ncc(C(C)N3CCN(S(C)(=O)=O)CC3)cc2-c2nc(C)nc(N)n2)cc1F (stereo not drawn)	inactive	inactive	inactive	0.314 (inactive)	0.577	0.144		
CC1=C(c2ccc(O)cc2)[C@H](c2ccc(OCCN3CCCCC3)cc2)Oc2cc(O)ccc21		inactive		0.716 (inactive)	0.402	-0.752	inactive	
O=C(O)CNC(=O)c1ncc(-c2cccc(Cl)c2)cc1O	inactive	inactive						
CCC[C@H](NC(=O)[C@@H]1[C@H]2CCC[C@H]2CN1C(=O)[C@@H](NC(=O)[C@@H](NC(=O)c1cnccn1)C1CCCCC1)C(C)(C)C)C(=O)C(=O)NC1CC1	5.9 µM (active)	inactive		1.49 (inactive)	0.769	0.725		inactive
CCN1/C(=C/C(C)=O)Sc2ccc(O)cc21	14.6 µM (active)							
NC(=O)c1cc(F)cc2c1C(=O)N(C1CCN(C3CCC(F)(F)CC3)CC1)C2		inactive		-0.257 (inactive)	-0.805	-0.459	inactive	inactive
CN1CCN(CCCNc2ncc(Cl)c(-c3cc4c(C(=O)NC5CC5)cccc4s3)n2)CC1	23.5 µM (active)	inactive		-0.322 (inactive)	-0.452	-0.0901		
C[n+]1ccc(-c2c3nc(c(-c4cc[n+](C)cc4)c4ccc([nH]4)c(-c4cc[n+](C)cc4)c4nc(c(-c5cc[n+](C)cc5)c5ccc2[nH]5)C=C4)C=C3)cc1	inactive							
